# Results reported in PubChem BioAssay (NCATS).
# Where “and” joins values, the source holds several entries; their conditions need not be identical. Equal values may be shown once. Records with an inconclusive call do not appear. The source holds several records for some structures; these can differ, active in one and inactive in another. A number with no mark means an inactive call. Calls of active or inactive are those of the source. Calls come from the whole dose curve; as a rule, active = well fitted inhibition curve with a large enough effect; inconclusive = small, poorly fitted or top-dose-only effect; inactive = flat fitted curve, though single readings scatter.
# System: HEK293
# Assay: Cytotoxic Profiling of Annotated Libraries Using Quantitative High-Throughput Screening (AID 1296008); note: nearly all actives have a fitted effect of over 60% in size
# Details: Five cell lines viability, CellTiter-Glo ATP luminescence, 48-72 h; max response: stronger effect = lower value
# Source text: Cell-based phenotypic screening is a commonly used approach to discover biological pathways, novel drug targets, chemical probes and high-quality hit-to-lead molecules. Many hits identified from high-throughput screening campaign are ruled out through a series of follow-up potency, selectivity/specificity, and cytotoxicity assays. Prioritization of molecules with little or no cytotoxicity for a more in-depth downstream evaluation influence the future direction of projects, so cytotoxicity profiling of the screening libraries at early stage is essential for increasing the likelihood of candidate success. […] For the annotated library, we also examined the primary targets and mechanistic pathways regularly associated with cell death. To our knowledge, this is the first study to use high-throughput screening to profile large libraries for cytotoxicity assessment in both normal and cancer cell lines. In summary, the results generated here constitutes a valuable resource for the scientific community and provides insight on identifying cytotoxic compounds with particular mechanisms of action, and prioritizing compounds with suitable cytotoxicity profile for further evaluation.
# A pintool (Kalypsys) was used to transfer 23 nL of compound solution to the 1536-well assay plates. After 48 or 72 hr incubation at 37 degree Celsius, 5% CO2 and 95% humidity, 2.5 uL of CellTiter-Glo (Promega) was dispensed into each well using a dispenser (Aspect Automation, St. Paul, MN) with solenoid valves (Lee Valves, Westbrook CT). Plates were left at room temperature for 10 min before imaging the ATP-coupled luminescence using a ViewLux microplate imager (PerkinElmer, Waltham, MA).
# % is set by controls: 0 for no effect and ±100 for the full control effect; potency is the fitted concentration of half-maximal effect.
SMILES,Potency,max response,outcome
CNCC[C@H](Oc1cccc2ccccc12)c1cccs1,21.1 µM (active),,
COc1ccccc1OCC(O)COC(N)=O (stereo not given),,2.15%,inactive
O=C(O)CSCC(=O)NC1CCSC1=O (stereo not given),,-6.58%,inactive
Nc1nc(N)c2nc(CNc3ccc(C(=O)NC(CCC(=O)O)C(=O)O)cc3)cnc2n1 (stereo not given),0.132 µM (active),,
CC(C)(Sc1cc(C(C)(C)C)c(O)c(C(C)(C)C)c1)Sc1cc(C(C)(C)C)c(O)c(C(C)(C)C)c1,,2.23%,inactive
CCCCCCNC(=O)n1cc(F)c(=O)[nH]c1=O,7.5 µM (active) and 13.2 µM (active),,
COc1cc(NCc2ccc3nc(N)nc(N)c3c2C)cc(OC)c1OC,4.18 µM (active) and 53.1 nM (active),,
OCc1ccc(-c2nn(Cc3ccccc3)c3ccccc23)o1,14.8 µM (active),,
COc1ccc2c(c1)c(CC(=O)OCC(=O)O)c(C)n2C(=O)c1ccc(Cl)cc1,,-16.6%,inactive
COc1cc(NS(=O)(=O)c2ccc(N)cc2)nc(OC)n1,,4.64% and 3.91%,
Cc1cccc(Nc2ccncc2S(=O)(=O)NC(=O)NC(C)C)c1,,1.87% and -6.16%,
O=NN(CCCl)C(=O)NC1CCCCC1,,3.97%,inactive
O=P(O)(O)C(O)(Cc1cccnc1)P(=O)(O)O,,-6.47% and -0.4%,inactive
CCn1cc(C(=O)O)c(=O)c2cc(F)c(N3CCNCC3)nc21,,-5.1%,inactive
CC(=O)CC(c1ccccc1)c1c(O)c2ccccc2oc1=O (stereo not given),,,inactive
NC(=O)N1c2ccccc2CC(=O)c2ccccc21,,,inactive
C[C@@H](CN1CC(=O)NC(=O)C1)N1CC(=O)NC(=O)C1,0.235 µM (active),,
NS(=O)(=O)c1cc2c(cc1Cl)NC(C(Cl)Cl)NS2(=O)=O (stereo not given),,-0.123%,inactive
CC[C@H](NC(C)C)[C@H](O)c1ccc(O)c2[nH]c(=O)ccc12,,,inactive
CCN1CCCC1CNC(=O)c1cc(S(N)(=O)=O)ccc1OC (stereo not given),,-9.26%,
COc1nc(N)nc2c1ncn2[C@@H]1O[C@H](CO)[C@@H](O)[C@@H]1O,,,inactive
Cc1noc(NS(=O)(=O)c2ccc(N)cc2)c1C,,,inactive
CCCc1cc(C(N)=S)ccn1,,-0.75% and -9.47%,
CCOC(=O)c1ccc(OC(=O)CCCCCN=C(N)N)cc1,,-2.03%,inactive
CCCCOc1ccc(CC(=O)NO)cc1,,-50.4%,
CN(CCOc1ccc(CC2SC(=O)NC2=O)cc1)c1ccccn1 (stereo not given),,2.68%,inactive
S=P(N1CC1)(N1CC1)N1CC1,22.8 µM (active),,
CC(C)C[C@H](NC(=O)[C@H](CCc1ccccc1)NC(=O)CN1CCOCC1)C(=O)N[C@@H](Cc1ccccc1)C(=O)N[C@@H](CC(C)C)C(=O)[C@@]1(C)CO1,37.6 nM (active) and 23.5 nM (active),,
COc1ncnc(NS(=O)(=O)c2ccc(N)cc2)c1OC,3.32 µM (active),,inactive
